Test results from PubChem BioAssay AID1159580 (chemical genetic matrix, 2015).
Screen size: about 5,500 compounds; about 2,000 (36%) were called active. Roughly 18% stayed inconclusive and do not appear here. Cut-off read from the data, not from the text of the source: active = normalized growth mostly below about 0.91 (no sharp cut-off); inconclusive = no clear call, values can overlap the other calls; inactive = mostly above about 0.92. This is one part of the list.

Experiment: chemical genetic growth profiling, strain panel (AID 1159580);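 note: tested at 20 µM; growth read once vehicle control cultures reached saturation at 30 °C; 1 = growth at the plate median or of vehicle wells; lower values mean less growth of the strain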
Conditions: S. cerevisiae deletion strains, growth OD

Measured: normalized growth

CC1(C)C(C(Cl)Cl)C2(Cl)C(Cl)C(Cl)C1(Cl)C2(Cl)Cl (centres undefined)
active: locus YDR137W, strain rgp1, hits give low values 0.839 | locus YHR013C, strain ard1, hits give low values 0.798 | locus YJL129C, strain trk1, hits give low values 0.841
inactive: locus YAL013W, strain DEP1, hits give low values 0.984 | locus YAL021C, strain ccr4, hits give low values 1.07 | locus YAL026C, strain drs2, hits give low values 0.996 | locus YAL030W, strain snc1, hits give low values 0.984 | locus YBL061C, strain skt5, hits give low values 0.983 | locus YBR009C, strain hhf1, hits give low values 0.976 | locus YBR021W, strain FUR4, hits give low values 0.996 | locus YBR023C, strain chs3, hits give low values 0.978 | locus YBR171W, strain sec66, hits give low values 0.978 | locus YBR229C, strain ROT2, hits give low values 0.987 | locus YBR231C, strain swc5, hits give low values 0.979 | locus YBR279W, strain paf1, hits give low values 0.992 | locus YCL011C, strain gbp2, hits give low values 0.993 | locus YCL016C, strain dcc1, hits give low values 0.979 | locus YCL029C, strain bik1, hits give low values 0.972 | locus YCL061C, strain MRC1, hits give low values 0.981 | locus YCL069W, strain vba3, hits give low values 0.993 | locus YCR088W, strain abp1, hits give low values 0.989 | locus YDL005C, strain med2, hits give low values 0.981 | locus YDL035C, strain GPR1, hits give low values 0.972 | locus YDL040C, strain nat1, hits give low values 0.984 | locus YDL074C, strain BRE1, hits give low values 1.02 | locus YDL101C, strain DUN1, hits give low values 0.991 | locus YDL134C, strain PPH21, hits give low values 0.986 | locus YDL185W, strain tfp1, hits give low values 0.989 | locus YDL192W, strain arf1, hits give low values 0.978 | locus YDR001C, strain nth1, hits give low values 0.992 | locus YDR069C, strain doa4, hits give low values 0.967 | locus YDR101C, strain arx1, hits give low values 0.99 | locus YDR150W, strain NUM1, hits give low values 0.999 | locus YDR159W, strain sac3, hits give low values 0.892 | locus YDR162C, strain NBP2, hits give low values 0.988 | locus YDR195W, strain ref2 0.997 | locus YDR297W, strain sur2, hits give low values 0.977 | locus YDR318W, strain mcm21, hits give low values 0.971 | locus YDR334W, strain swr1, hits give low values 0.997 | locus YDR335W, strain msn5, hits give low values 0.993 | locus YDR388W, hits give low values 0.959 | locus YDR392W, strain spt3, hits give low values 0.836 | locus YDR502C, strain sam2, hits give low values 0.974 | locus YEL003W, strain gim4, hits give low values 0.984 | locus YEL037C, strain rad23, hits give low values 0.995 | locus YEL061C, strain CIN8 (second series), hits give low values 0.995 | locus YEL061C, strain CIN8, hits give low values 0.994 | locus YER015W, strain faa2, hits give low values 0.979 | locus YER016W, strain bim1, hits give low values 0.984 | locus YER110C, hits give low values 0.981 | locus YER111C, strain swi4, hits give low values 1 | locus YER155C, strain BEM2 (second series), hits give low values 0.965 | locus YER155C, strain BEM2, hits give low values 0.983 | locus YER167W, strain BCK2, hits give low values 0.968 | locus YFR010W, strain ubp6, hits give low values 1 | locus YGL078C, strain dbp3, hits give low values 0.975 | locus YGL086W, strain mad1, hits give low values 0.981 | locus YGL167C, strain pmr1, hits give low values 0.973 | locus YGL173C, strain kem1, hits give low values 0.972 | locus YGL227W, strain vid30, hits give low values 0.99 | locus YGL240W, strain doc1, hits give low values 0.963 | locus YGL248W, strain PDE1, hits give low values 0.991 | locus YGL253W, strain hxk2, hits give low values 0.989 | locus YGR078C, strain PAC10, hits give low values 0.989 | locus YGR135W, strain pre9, hits give low values 0.971 | locus YGR229C, strain SMI1, hits give low values 0.962 | locus YGR252W, strain gcn5, hits give low values 0.962 | locus YHR027C, strain rpn1, hits give low values 0.977 | locus YHR030C, strain SLT2, hits give low values 0.965 | locus YHR079C, strain IRE1 (second series), hits give low values 0.965 | locus YHR094C, strain hxt1, hits give low values 0.974 | locus YHR129C, strain ARP1, hits give low values 0.996 | locus YHR142W, strain chs7, hits give low values 0.992 | locus YHR200W, strain rpn10, hits give low values 0.977 | locus YIL066C, strain RNR3, hits give low values 0.955 | locus YIL073C, strain SPO22, hits give low values 0.883 | locus YIL125W, strain kgd1, hits give low values 0.979 | locus YIR030C, strain dcg1, hits give low values 0.972 | locus YJL092W, strain hpr5, hits give low values 0.986 | locus YJL095W, strain BCK1 (second series), hits give low values 0.983 | locus YJL095W, strain BCK1, hits give low values 0.991 | locus YJL115W, strain asf1, hits give low values 0.99 | locus YJL134W, strain LCB3, hits give low values 0.986 | locus YJL154C, strain vps35, hits give low values 0.993 | locus YJL164C, strain tpk1, hits give low values 0.975 | locus YJL166W, strain qcr8, hits give low values 0.904 | locus YJL168C, strain set2, hits give low values 0.978 | locus YJL187C, strain SWE1 (second series), hits give low values 0.983 | locus YJL187C, strain SWE1, hits give low values 0.988
